According to PubChem BioAssay AID1851 (National Center for Advancing Translational Sciences (NCATS), 2009):
The whole screen tested about 16,000 compounds, of which about 5,100 (32%) were called active. Not shown: some 25% with an inconclusive outcome. Calls follow the shape of the dose curve; as a rule, active = well fitted curve in the direction sought with a large enough effect; inconclusive = small, poorly fitted or top-dose-only effect, or effect the other way; inactive = no such curve, though single readings can be large or run the other way. The list shows a part of the results.

What follows are compounds tested against Cytochrome P450 3A4 (Homo sapiens) (UniProt P08684) (assay: Cytochrome panel assay with activity outcomes). Conditions: recombinant CYP, pro-luciferin dealkylation, luminescence, p450-cyp3a4; series mostly up to 57.1 µM; activity, negative = inhibition: at the top concentration.
Cytochrome P450 3A4 (Homo sapiens), sequence (P08684 whole entry, looked up): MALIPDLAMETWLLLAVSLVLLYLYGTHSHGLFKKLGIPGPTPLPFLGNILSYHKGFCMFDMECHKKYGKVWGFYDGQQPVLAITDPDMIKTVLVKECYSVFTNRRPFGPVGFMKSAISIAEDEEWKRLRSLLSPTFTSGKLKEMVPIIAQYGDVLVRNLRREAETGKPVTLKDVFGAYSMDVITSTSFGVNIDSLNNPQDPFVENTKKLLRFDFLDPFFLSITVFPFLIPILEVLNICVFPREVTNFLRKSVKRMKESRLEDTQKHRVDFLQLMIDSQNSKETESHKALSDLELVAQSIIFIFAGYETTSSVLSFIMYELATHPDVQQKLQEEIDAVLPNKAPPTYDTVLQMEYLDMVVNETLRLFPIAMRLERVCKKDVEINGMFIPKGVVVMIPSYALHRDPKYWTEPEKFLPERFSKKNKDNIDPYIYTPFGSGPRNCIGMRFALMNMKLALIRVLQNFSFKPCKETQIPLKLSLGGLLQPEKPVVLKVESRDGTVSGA
% is scaled to controls: 0 for no effect and ±100 for the full control effect.

AC50, active:
COc1cccc(-c2nc(NCc3cnc(C)cn3)c3ccccc3n2)c1 2.51 µM
CN(C)c1ccc(-c2cc(N(C)Cc3ccco3)ncn2)cc1 12.6 µM
O=C(CSc1nc2ccccc2o1)Nc1ccccc1N1CCCCCC1 3.98 µM
CN(C)c1ccc(-c2nc(N(C)Cc3ccco3)c3ccccc3n2)cc1 10 µM
COc1ccc(CNC(=O)C2CC(c3cccc([N+](=O)[O-])c3)=NO2)cc1 (stereo not drawn) 6.31 µM
CCCCCCOC(=O)C(C#N)c1nc2ccccc2nc1N1CCN(CC)CC1 (stereo not drawn) 28.2 µM
CCCc1ccc(C2C3=C(CC(C)(C)CC3=O)NC3=C2C(=O)c2ccccc23)cc1 (stereo not drawn) 2.82 µM
N#Cc1cc(N)ccc1Sc1ccc(Cl)cc1 5.62 µM
C/C(=C\c1ccco1)C1C(C#N)=C(N)Oc2n[nH]c(-c3ccccc3)c21 (stereo not drawn) 3.98 µM
COc1ccc(Oc2ncc3nc(-c4cccs4)c(=O)n(Cc4cccc(OC)c4)c3n2)cc1 3.98 µM

AC50, inactive:
O=C(Nc1ccccc1C(=O)O)c1ccc2ccccc2n1

activity, negative = inhibition, inactive:
CCN1C(=O)[C@H]2[C@H]3[C@H](O)[C@H](O)C/C(=N/OCC(C)C)[C@@H]3CC[C@@H]2C1=O -6.7% [at 11.4 µM]
COCc1cc(=O)[nH]c2cc(NC(=O)C(F)(F)F)c(C)cc12 -1.96% [at 11.4 µM]
CCCn1c(-c2ccccc2)nc2c(=O)n(C)c(=O)[nH]c21 5.61%
CCN1CCN(CCC(=O)Nc2cccc(OC)c2)CC1 -11.5%
COCCn1c(=O)c(-c2ccc(F)cc2)nc2cnc(N(C)C)nc21 -3.27%
CC(=O)c1cccc(NC(=O)Cc2ccc3c(c2)CCCC3)c1 -26.1%
CCCCN(Cc1ccccc1)C(=O)c1cnc2n(c1=O)CCS2 -24.7%
c1ccc(CCc2cccnc2)nc1 -27.8% [at 11.4 µM]
CCCCCCCCCCCCCCCCCC(=O)O[C@H](CC(=O)O)C[N+](C)(C)C -3.53%
Cc1cc(-c2n[nH]c(=S)o2)c(C)n1-c1ccccc1 -29.5%
O=C(NNC(=O)c1cc2cc3ccccc3nc2s1)c1cccc(Cl)c1 -20.1%
C[N+](C)(C)CCN(Cc1ccc(Cl)cc1)c1ccccn1 15.1%
CCN1C(=O)C2(SC(NC(C)=O)=NN2C(C)=O)c2cc(C)ccc21 (stereo not drawn) -6.6%
COc1cc(Br)cc2cc(C(=O)NCC3CCCO3)c(=O)oc12 (stereo not drawn) -9.38%
COc1ccc(/C=C/C(=O)c2ccoc2)cc1 -1.98%
Cc1ccc(S(=O)(=O)N[C@H](C(=O)N2CCC(C(=O)NCC(=O)O)CC2)C(C)C)cc1 -18.8%
C[N+]1(CCC(=O)c2ccco2)CC2CCC(CC2)C1 (stereo not drawn) 1.47% [at 11.4 µM]
